Experimental findings from PubChem BioAssay (NCATS) are described below.

SMILES strings stand for the structures. Records with an inconclusive call do not appear. Calls of active or inactive are those of the source. The call rests on the fitted dose curve; in most records, active means well fitted cell-killing curve with a large enough effect; inconclusive means small, poorly fitted or top-dose-only effect, or effect the other way; inactive means no such curve, though single readings can be large or run the other way.
Potency means the concentration at half of the fitted maximal effect.

The nature of this experiment: Quantitative High-Throughput drug screen in 47 multiple myeloma cell lines against the NCATS MIPE library collection: MMM1_PLB cell viability assay (AID 1918976). Further: nearly all actives have a fitted effect of over 35% in size. Particulars: MMM1 myeloma cells viability, CellTiter-Glo, 48 h; series mostly up to 45.8 µM. An outline of the steps:
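Plated at 500 cells per well, myeloma lines received MIPE 4.0 compounds by pin tool. Following 48 h culture at 37 °C, CellTiter-Glo luminescence gave viability relative to DMSO and media-only controls.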
For `O=C1c2ccccc2-[n+]2ccc3c([nH]c4ccccc43)c21`, the Potency was 1.32 µM (active).
Take `CC[C@]1(O)C[C@@H]2CN(CCc3c([nH]c4ccccc34)[C@@](C(=O)OC)(c3cc4c(cc3OC)N(C=O)[C@@H]3C45CCN4CC=C[C@](CC)([C@H]45)[C@@H](OC(C)=O)[C@]3(O)C(=O)OC)C2)C1` (stereo partly specified): the Potency is 10.5 µM (active).
Regarding `NC(=O)[C@@H](CCC(F)(F)F)N(Cc1ccc(-c2ncon2)cc1F)S(=O)(=O)c1ccc(Cl)cc1`, the Potency was 26.4 µM (active).
For `O=C(Nc1cccc(Br)c1)c1cccc(S(=O)(=O)N2CCCCCC2)c1` the value was 18.7 µM (active).
Under `O=c1c(-c2ccc(O)cc2)coc2cc(O)ccc12` stands 5.26 µM (active); under `O=C1NC(=O)C(=Cc2cccc(C(F)(F)F)c2)S1`, 23.5 µM (active); under `O=c1cc(N2CCOCC2)oc2c(-c3cccc4c3sc3ccccc34)cccc12`, 20.9 µM (active).
Under `CC(=O)OC1C(C)OC(Oc2c(-c3ccc(O)cc3)oc3cc(O)cc(O)c3c2=O)C(O)C1OC(C)=O` (stereo unspecified) stands 2.96 µM (active); under `CCN(CC)CCOc1ccc(C(=C(Cl)c2ccccc2)c2ccccc2)cc1`, “inactive”; under `O=C1NC(=O)C(=Cc2ccc3c(c2)OC(F)(F)O3)S1`, 10.5 µM (active).
Consider `O=c1cc(CN2CCOCC2)occ1OCCCCCSc1ccnc2cc(C(F)(F)F)ccc12`, for which the Potency was 16.6 µM (active).
For `O=C1NC(=O)C(=Cc2ccc3nccnc3c2)S1` the value was 8.12 µM (active); for `COCCOc1nc(-c2ccc(Cl)c(Cl)c2)n(-c2ccc(NC(=O)CCl)cc2)n1`, 16.6 µM (active); for `CS(=O)(=O)N(Cc1ccco1)CC(O)Cn1c2ccccc2c2ccccc21` (stereo unspecified), 20.9 µM (active).
For `Oc1ccc(C2CCN(c3ccnc4ccccc34)CC2)cc1O` the value was 9.35 µM (active); for `O=c1cc(-c2ccccc2)oc2cc(O)c(O)c(O)c12`, 23.5 µM (active); for `CC=CC[C@@H](C)C(=O)[C@H]1C(=O)N[C@@H](C(C)C)C(=O)N(C)CC(=O)N(C)[C@@H](CC(C)C)C(=O)N[C@@H](C(C)C)C(=O)N(C)[C@@H](CC(C)C)C(=O)N[C@@H](C)C(=O)N[C@H](C)C(=O)N(C)[C@@H](CC(C)C)C(=O)N(C)[C@@H](CC(C)C)C(=O)N(C)[C@@H](C(C)C)C(=O)N1C`, 5.26 µM (active).
For `CN(C)C1CCN(C(=O)c2ccc(NC(=O)Nc3nc(N4CCOCC4)nc(N4CCOCC4)n3)cc2)CC1` the value was 0.0235 µM (active); for `C[C@H](NC(=O)C(=O)Nc1ccccc1C(C)(C)C)C(=O)N[C@@H](CC(=O)O)C(=O)COc1c(F)c(F)cc(F)c1F`, “inactive”; for `CC(C)OC(=O)CCCC=CC[C@@H]1[C@H](C=C[C@@H](O)COc2cccc(C(F)(F)F)c2)[C@H](O)C[C@@H]1O`, 14.8 µM (active).
Regarding `O=C(NCc1ccncc1)C12C[C@H]3C[C@@H](C1)CC(c1ccc(Cl)cc1)(C3)C2`, the Potency was 14.8 µM (active).
On to `CC[C@@H]1C=C(C)C[C@H](C)C[C@H](OC)[C@H]2O[C@@](O)(C(=O)C(=O)N3CCCC[C@@H]3C(=O)O[C@H](C(C)=C[C@@H]3CC[C@H](Cl)[C@H](OC)C3)[C@H](C)[C@@H](O)CC1=O)[C@H](C)C[C@H]2OC`, for which the Potency is 11.8 µM (active).
For `N[C@H](CSC(c1ccccc1)(c1ccccc1)c1ccccc1)C(=O)O` the value was “inactive”; for `CC(=O)O[C@]1(C(C)=O)CC[C@@H]2[C@@H]3C[C@H](C)C4=CC(=O)CC[C@]4(C)[C@H]3CC[C@@]21C`, 20.9 µM (active).
Turning to `CC(C)(C)Cn1c(N)nc2ccc(-c3[nH]c(C(C)(C)C)nc3-c3ccc(F)cc3)nc21`, the Potency was 20.9 µM (active).
For `O=C(O)[C@H]1O[C@H](Oc2cc3oc(-c4ccccc4)cc(=O)c3c(O)c2O)[C@H](O)[C@@H](O)[C@H]1O` the value was 20.9 µM (active).
For `Oc1ccc(C2=Cc3ccc(O)cc3OC2)cc1` the value was 5.26 µM (active); for `C[C@H](NC(=O)c1sccc1OCc1ccc(Cl)cc1)c1ccccc1`, 16.6 µM (active).
Under `NC(=O)c1cccc(-c2cc(Nc3ccc(OC(F)(F)F)cc3)ncn2)c1` stands 20.9 µM (active); under `NC(=O)c1cnc(-c2ccc(C3(N)CCC3)cc2)c(-c2ccccc2)c1`, 0.743 µM (active); under `O=C(N[C@@H](c1ccccc1)[C@@H]1CCCCN1)c1cccc(C(F)(F)F)c1Cl`, 1.32 µM (active).
